Results filed as inconclusive are left out. A call without a number means that no potency is given here. The source made the active and inactive calls. Calls come from the whole dose curve; as a rule, active = well fitted activation curve with a large enough effect; inconclusive = small, poorly fitted or top-dose-only effect; inactive = no such curve, though single readings can be large or run the other way.
test: qHTS assay for re-activators of p53 using a Luc reporter: Hit Validation; details: p53-responsive luciferase reporter cells, luminescence, H1299 line expressing heat-sensitive Ala138Val p53; series mostly up to 46.1 µM; note: nearly all actives have a fitted effect of over 75% in size
How it was run: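 H1299 (p53-null) cells stably carrying p53-A138V and a BP100-luciferase reporter, 1000 cells/well, treated 24 h at 37 deg C. Compounds at several concentrations, 1:5 dilution; nocodazole control; luminescence read after 10 min with detection reagent.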
Potency is the fitted concentration of half-maximal effect.

For `CCOc1ccc2c(c1)C(=NNC(=O)c1ccncc1)c1cc(OCC)ccc1-2`, which Potency is on record?
Its Potency is “inactive”.

For `Cc1cc(C)nc(CC(N)=O)n1`, which Potency is on record?
The Potency was “inactive”.

With `COc1ccc(N2CCN(CC(=O)Nc3ccc(C)cc3)CC2)cc1` as the molecule, how does the Potency read?
The Potency was “inactive”.

Which Potency does the source give for `Cc1ccccc1C(=O)Nc1ccc(Br)cn1` here?
Its Potency is 3660 nM (active).

Which Potency does the source give for `Cc1cc(/C=N/Nc2ncnc(N)c2[N+](=O)[O-])c(C)n1-c1ccccc1` here?
Its Potency is 92 nM (active).

With `C/C(=N\NC(=O)c1cccs1)C(C)(C)C` as the molecule, how does the Potency read?
The Potency was “inactive”.

For `CCc1ccc(NC(=O)c2cnn3ccccc23)cc1`, which Potency is on record?
The Potency was 920 nM (active).

With `CCOC(=O)C1CCN(S(=O)(=O)Cc2ccccc2)C1=O` (stereo not drawn) as the molecule, how does the Potency read?
Its Potency is “inactive”.

With `O=C(c1cccc(S(=O)(=O)NCc2ccc3c(c2)OCO3)c1)N1CCCC1` as the molecule, how does the Potency read?
The Potency was “inactive”.

Which Potency does the source give for `Cc1nc(NC(=O)c2csc3ccccc23)sc1C` here?
Its Potency is 820 nM (active).

Which Potency does the source give for `C/C(=N\NC(=O)c1cc(C)nc2ccccc12)c1ccccn1` here?
Its Potency is 16400 nM (active).

For `Cc1ccc(NC(CC(=O)c2ccccc2)c2ccc(F)cc2)cc1` (stereo not drawn), which Potency is on record?
The Potency was “inactive”.

For `Cc1ccccc1S(=O)(=O)Nc1nc2ccccc2nc1N1CCc2ccccc2C1`, which Potency is on record?
Its Potency is “inactive”.

Which Potency does the source give for `c1ccc(COc2ccc(OCCOCCn3cncn3)cc2)cc1` here?
The Potency was 2910 nM (active).

Which Potency does the source give for `Cc1cc(=O)[nH]c(N/N=C/c2ccccn2)n1` here?
The Potency was 13000 nM (active).

Which Potency does the source give for `COc1ccc(CCC(=O)NC(C)C2CCCO2)cc1` (stereo not drawn) here?
Its Potency is “inactive”.

For `COc1cc(NC(=O)CN2CCCCC2)c(C)cc1[N+](=O)[O-]`, which activation is on record?
Its activation is 9.16% [at 9.22 µM] (inactive).

Which Potency does the source give for `CCCCn1c(O)c(N=Nc2ccccc2O)c2ccccc21` here?
The Potency was “inactive”.

Which Potency does the source give for `c1ccc2sc(-c3ccc4c(c3)OCO4)nc2c1` here?
Its Potency is 2310 nM (active).

Which Potency does the source give for `O=C(CCC1CCCC1)Nc1ccc(Br)cn1` here?
The Potency was 11600 nM (active).

For `O=C(CSc1nnc(-c2ccc3c(c2)OCCO3)o1)N1CCCC1`, which Potency is on record?
Its Potency is 7310 nM (active).

Which Potency does the source give for `COc1ccc(CCNC(=O)/C=C/c2ccc(S(=O)(=O)N3CCOCC3)cc2)cc1` here?
The Potency was “inactive”.

Which Potency does the source give for `CCN(CC)c1ccc(NC(=O)CN2CCN(CC(=O)Nc3ccccc3F)CC2)cc1` here?
The Potency was “inactive”.

For `N#C/C(Cn1c[n+](NC(=O)Nc2ccccc2)cn1)=N/O`, which Potency is on record?
Its Potency is “inactive”.

With `Clc1ccc(-c2cn3c(n2)-c2ccccc2C3)cc1Cl` as the molecule, how does the Potency read?
The Potency was 10300 nM (active).

With `Cc1ccc2nc(C(F)(F)F)c(C#N)c(N)c2c1` as the molecule, how does the Potency read?
The Potency was “inactive”.

Which Potency does the source give for `CCOC(=O)c1cc(-c2ccccc2)sc1NC(=O)CC` here?
The Potency was “inactive”.

With `O=c1[nH]c2ccc(N/C(=N/S(=O)(=O)c3ccccc3)c3ccccc3)cc2[nH]1` as the molecule, how does the Potency read?
Its Potency is “inactive”.

With `CCOC(=O)NC1(Nc2ccc(C)cc2)Oc2ccccc2O1` as the molecule, how does the Potency read?
The Potency was 16400 nM (active).

Which Potency does the source give for `CCOC(=O)c1c(C)[nH]c(C(=O)OCCOc2ccccc2C)c1C` here?
The Potency was 1300 nM (active).

With `CN1CCN(C2=C(Cl)C(=O)N(Cc3ccccc3)C2=O)CC1` as the molecule, how does the Potency read?
The Potency was “inactive”.

With `CCN(Cc1ccccc1)C(=O)CN1C(=S)NC(C)(C)CC1C` (stereo not drawn) as the molecule, how does the activation read?
Its activation is -15.4% [at 9.22 µM] (inactive).

For `O=C(C1CCCN1S(=O)(=O)c1ccc(Cl)cc1)N1CCOCC1` (stereo not drawn), which Potency is on record?
The Potency was “inactive”.

Which Potency does the source give for `COc1ccccc1-c1nc(-c2ccc(Br)o2)no1` here?
Its Potency is 366 nM (active).

For `CCc1ccc2c(CN(CC)Cc3nc4ccccc4c(=O)[nH]3)cc(=O)oc2c1`, which activation is on record?
Its activation is -11.9% [at 9.22 µM] (inactive).

With `Nc1ccc(-c2cnc(-c3ccc(N)cc3)nc2)cc1` as the molecule, how does the Potency read?
The Potency was 291 nM (active).

For `COC(=O)C1=C(C(=O)c2ccccc2)C(c2ccc(OC)c(OC)c2)Nc2nnnn21` (stereo not drawn), which Potency is on record?
Its Potency is “inactive”.

Which Potency does the source give for `CSCCC(NC(=O)c1ccc(Cl)cc1Cl)C(=O)N1CC(C)OC(C)C1` (stereo not drawn) here?
The Potency was “inactive”.

From PubChem BioAssay AID624305 (National Center for Advancing Translational Sciences (NCATS), 2012)
